# Results reported in PMC8384837, “Expanding the binding specificity for RNA recognition by a PUF domain”.
# Experiments:
# Test in all cases: yeast three-hybrid, YBZ-1, SC-Leu-His + 0.5 mM 3-AT, 4 days
# Conditions in all cases: tags: N-Gal4 AD-HA kept; label: inside an RPR1-promoter hybrid RNA with tandem MS2 sites; ssRNA
# PUM1 PUF domain R5-SNS = PUM1 PUF domain R5-SNS (Homo sapiens, UniProt Q14671 828-1176, C1007S;R1008N;Q1011S)
# Method in brief: (§1)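 A centromeric plasmid in strain YBZ-1 co-expressed Pumilio-1 PUF domain libraries, randomized at the three base-contacting residues of each repeat, with matching RNA elements; the strain carries a LexA–MS2 coat fusion and a HIS3 reporter. After four days on SC-Leu (input) or SC-Leu-His + 0.5 mM 3-AT (selection), the repeat regions were PCR-amplified and Illumina-sequenced. The interaction score is the log change in variant frequency from input to selection, using log2 and a pseudocount of 1 where absent.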
# PUM1 PUF domain R5-KRM = PUM1 PUF domain R5-KRM (Homo sapiens, UniProt Q14671 828-1176, C1007K;Q1011M)
# Sequence of PUM1 PUF domain R5-KRM (Q14671 828-1176 C1007K/Q1011M): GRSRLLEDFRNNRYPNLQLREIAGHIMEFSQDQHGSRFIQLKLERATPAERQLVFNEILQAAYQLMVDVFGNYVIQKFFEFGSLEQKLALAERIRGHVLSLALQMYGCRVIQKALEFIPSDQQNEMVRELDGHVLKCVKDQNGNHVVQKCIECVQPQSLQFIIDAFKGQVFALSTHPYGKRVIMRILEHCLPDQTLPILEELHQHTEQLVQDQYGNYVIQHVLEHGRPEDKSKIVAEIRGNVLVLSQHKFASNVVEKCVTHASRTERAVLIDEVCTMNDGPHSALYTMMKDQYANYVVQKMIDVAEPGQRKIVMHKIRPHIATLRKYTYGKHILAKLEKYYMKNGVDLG
# Method in brief: as §1
# PUM1 PUF domain R1-QYK = PUM1 PUF domain R1-QYK (Homo sapiens, UniProt Q14671 828-1176, S863Q;R864Y;Q867K)
# Sequence of PUM1 PUF domain R1-QYK (Q14671 828-1176 S863Q/R864Y/Q867K): as the sequence (Q14671 828-1176 C1007K/Q1011M) above, with S36Q, R37Y, Q40K, K180C, M184Q counted along it
# Method in brief: as §1
# PUM1 PUF domain R3-LWD = PUM1 PUF domain R3-LWD (Homo sapiens, UniProt Q14671 828-1176, C935L;R936W;Q939D)
# Sequence of PUM1 PUF domain R3-LWD (Q14671 828-1176 C935L/R936W/Q939D): as the sequence (Q14671 828-1176 C1007K/Q1011M) above, with C108L, R109W, Q112D, K180C, M184Q counted along it
# Method in brief: as §1
# PUM1 PUF domain R3-FQC = PUM1 PUF domain R3-FQC (Homo sapiens, UniProt Q14671 828-1176, C935F;R936Q;Q939C)
# Sequence of PUM1 PUF domain R3-FQC (Q14671 828-1176 C935F/R936Q/Q939C): as the sequence (Q14671 828-1176 C1007K/Q1011M) above, with C108F, R109Q, Q112C, K180C, M184Q counted along it
# Method in brief: as §1
# PUM1 PUF domain R3-RPV = PUM1 PUF domain R3-RPV (Homo sapiens, UniProt Q14671 828-1176, C935R;R936P;Q939V)
# Sequence of PUM1 PUF domain R3-RPV (Q14671 828-1176 C935R/R936P/Q939V): as the sequence (Q14671 828-1176 C1007K/Q1011M) above, with C108R, R109P, Q112V, K180C, M184Q counted along it
# Method in brief: as §1
# PUM1 PUF domain R8-KWC = PUM1 PUF domain R8-KWC (Homo sapiens, UniProt Q14671 828-1176, N1122K;Y1123W;Q1126C)
# Sequence of PUM1 PUF domain R8-KWC (Q14671 828-1176 N1122K/Y1123W/Q1126C): as the sequence (Q14671 828-1176 C1007K/Q1011M) above, with K180C, M184Q, N295K, Y296W, Q299C counted along it
# Method in brief: as §1
# PUM1 PUF domain R4-FNH = PUM1 PUF domain R4-FNH (Homo sapiens, UniProt Q14671 828-1176, N971F;H972N;Q975H)
# Sequence of PUM1 PUF domain R4-FNH (Q14671 828-1176 N971F/H972N/Q975H): as the sequence (Q14671 828-1176 C1007K/Q1011M) above, with N144F, H145N, Q148H, K180C, M184Q counted along it
# Method in brief: as §1
# Sequence of PUM1 PUF domain R5-SNS (Q14671 828-1176 C1007S/R1008N/Q1011S): as the sequence (Q14671 828-1176 C1007K/Q1011M) above, with K180S, R181N, M184S counted along it
sequence,measurement,setting,value
GGCUAGAACUAGUGGAUCCCCCGGCGCCCGGCGGCUCGAGCCCGGGUAAGUGUUAAUAGUCUGCAUGCCGCCGGGCGCCAUGCCUGCAGGUCGACUCUAGAAAACAUG,binding signal,PUM1 PUF domain R5-SNS,3.23 log2 enrichment (interaction score)
same,binding signal,PUM1 PUF domain R5-KRM,3.73 log2 enrichment (interaction score)
GGCUAGAACUAGUGGAUCCCCCGGCGCCCGGCGGCUCGAGCCCGGGUAAGUGUAAAUCGUCUGCAUGCCGCCGGGCGCCAUGCCUGCAGGUCGACUCUAGAAAACAUG,binding signal,PUM1 PUF domain R1-QYK,6.38 log2 enrichment (interaction score)
GGCUAGAACUAGUGGAUCCCCCGGCGCCCGGCGGCUCGAGCCCGGGUAAGUGUAAGUAGUCUGCAUGCCGCCGGGCGCCAUGCCUGCAGGUCGACUCUAGAAAACAUG,binding signal,PUM1 PUF domain R3-LWD,4.02 log2 enrichment (interaction score)
same,binding signal,PUM1 PUF domain R3-FQC,3.36 log2 enrichment (interaction score)
GGCUAGAACUAGUGGAUCCCCCGGCGCCCGGCGGCUCGAGCCCGGGUAAGUGUAAUUAGUCUGCAUGCCGCCGGGCGCCAUGCCUGCAGGUCGACUCUAGAAAACAUG,binding signal,PUM1 PUF domain R3-LWD,1.73 log2 enrichment (interaction score)
same,binding signal,PUM1 PUF domain R3-RPV,2.55 log2 enrichment (interaction score)
GGCUAGAACUAGUGGAUCCCCCGGCGCCCGGCGGCUCGAGCCCGGGUAAGCGUAAAUAGUCUGCAUGCCGCCGGGCGCCAUGCCUGCAGGUCGACUCUAGAAAACAUG,binding signal,PUM1 PUF domain R8-KWC,4.87 log2 enrichment (interaction score)
GGCUAGAACUAGUGGAUCCCCCGGCGCCCGGCGGCUCGAGCCCGGGUAAGUGUAAAUAGUCUGCAUGCCGCCGGGCGCCAUGCCUGCAGGUCGACUCUAGAAAACAUG,binding signal,PUM1 PUF domain R5-KRM,2.19 log2 enrichment (interaction score)
GGCUAGAACUAGUGGAUCCCCCGGCGCCCGGCGGCUCGAGCCCGGGUAAGUGUAUAUAGUCUGCAUGCCGCCGGGCGCCAUGCCUGCAGGUCGACUCUAGAAAACAUG,binding signal,PUM1 PUF domain R4-FNH,5.93 log2 enrichment (interaction score)
